Results filed as inconclusive are left out. Activity calls are given as the source filed them. Unless noted, calls follow the shape of the dose curve; as a rule, active = well fitted curve in the direction sought with a large enough effect in the repeat runs; inconclusive = weak or mixed curves; inactive = no such curve, though single readings can be large; an effect the other way counts as inactive or inconclusive.
Key:
[1] = qHTS assay to identify small molecule agonists of the peroxisome proliferator-activated receptor delta (PPARd) signaling pathway - cell viability counter screen (AID 743211); also: nearly all actives have a fitted effect of over 55% in size; also: potency is read from the fitted curve at half-maximal effect
How it was run: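 HEK293H PPARd-bla, 3000 cells/well; 5 h preincubation 37C/5% CO2; cpd in DMSO, 17 h 37C; B/G FRET substrate 2 h RT; CellTiter-Glo 30 min RT, luminescence.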

[2] = qHTS assay to identify small molecule antagonists of the peroxisome proliferator-activated receptor delta (PPARd) signaling pathway - cell viability counter screen (AID 743213); also: nearly all actives have a fitted effect of over 50% in size; also: potency is read from the fitted curve at half-maximal effect
How it was run: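 Viability counter-screen, qHTS format: PPARd-bla HEK293H, L165041 300 nM final, 17 h compound exposure at 37 C, CellTiter-Glo luminescence after 30 min RT.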

[3] = biological target: Bile acid receptor (Homo sapiens) (UniProt Q96RI1); assay: qHTS assay to identify small molecule antagonists of the farnesoid-X-receptor (FXR) signaling pathway (AID 743217; active = well fitted inhibition curve with a large enough effect in the signal ratio in the repeat runs, not every such curve was filed as active; the % refers to the signal ratio; also: % is scaled to controls: 0 for no effect and ±100 for the full control effect)
Chain of Bile acid receptor (Homo sapiens) (Q96RI1 whole entry, looked up): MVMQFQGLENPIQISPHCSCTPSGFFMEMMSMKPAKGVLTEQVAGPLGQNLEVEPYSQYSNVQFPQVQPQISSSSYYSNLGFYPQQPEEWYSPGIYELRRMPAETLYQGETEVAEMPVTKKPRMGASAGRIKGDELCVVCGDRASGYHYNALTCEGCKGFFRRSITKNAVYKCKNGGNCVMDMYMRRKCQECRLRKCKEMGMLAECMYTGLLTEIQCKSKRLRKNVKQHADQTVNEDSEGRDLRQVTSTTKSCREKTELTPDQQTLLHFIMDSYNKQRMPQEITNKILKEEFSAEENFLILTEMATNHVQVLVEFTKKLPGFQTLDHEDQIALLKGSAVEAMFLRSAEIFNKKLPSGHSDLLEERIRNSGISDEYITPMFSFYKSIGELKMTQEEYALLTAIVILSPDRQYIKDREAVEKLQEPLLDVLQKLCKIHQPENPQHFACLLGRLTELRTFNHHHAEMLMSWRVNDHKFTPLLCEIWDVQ
How it was run: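 FRET fluorescence after 2 h room-temperature LiveBLAzer loading gives the readout. Prior step: FXR-bla HEK 293T cells, seeded and incubated 5 h, received test compounds plus 50 uM final CDCA for 16 h at 37 °C.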

[4] = qHTS assay to identify small molecule agonists of the farnesoid-X-receptor (FXR) signaling pathway - cell viability counter screen (AID 743218); also: % is scaled to controls: 0 for no effect and ±100 for the full control effect; nearly all actives have a fitted effect of over 45% in size
How it was run: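 Readout: CellTiter-Glo luminescence, 30 min RT, multiplexed after the FXR-bla FRET reading. HEK 293T FXR-UAS-bla cells received compound 5 h post-plating and were incubated 16 h at 37 C.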

[5] = biological target: Bile acid receptor (Homo sapiens) (UniProt Q96RI1); assay: qHTS assay to identify small molecule agonists of the farnesoid-X-receptor (FXR) signaling pathway (AID 743220; active = well fitted activation curve with a large enough effect in the signal ratio in the repeat runs, not every such curve was filed as active; the % refers to the signal ratio; also: % is scaled to controls: 0 for no effect and ±100 for the full control effect)
How it was run: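 FXR-UAS-bla HEK 293T cells carrying a UAS-driven beta-lactamase reporter were plated for 5 h at 37C/5% CO2, then exposed to DMSO-dissolved Tox21 10K compounds for 16 h at 37C. A LiveBLAzer B/G FRET substrate was loaded for 2 h at room temperature before fluorescence reading.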

[6] = qHTS assay to identify small molecule antagonists of the farnesoid-X-receptor (FXR) signaling pathway - cell viability counter screen (AID 743221; active = well fitted cell-killing curve with a large enough effect in the repeat runs, not every such curve was filed as active; also: nearly all actives have a fitted effect of over 50% in size; also: potency is read from the fitted curve at half-maximal effect)
How it was run: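 Luminescence from CellTiter-Glo measures cytotoxicity in GeneBLAzer FXR-UAS-bla HEK 293T cells. Cells were exposed to compounds with 50 uM chenodeoxycholic acid (final) for 16 h at 37 C, in wells also used for the reporter readout.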

[7] = biological target: Vitamin D3 receptor (Homo sapiens) (UniProt P11473); assay: qHTS assay to identify small molecule agonists of the vitamin D receptor (VDR) signaling pathway (AID 743222; calls by dose curve; also: % is scaled to controls: 0 for no effect and ±100 for the full control effect)
Chain of Vitamin D3 receptor (Homo sapiens) (P11473 whole entry, looked up): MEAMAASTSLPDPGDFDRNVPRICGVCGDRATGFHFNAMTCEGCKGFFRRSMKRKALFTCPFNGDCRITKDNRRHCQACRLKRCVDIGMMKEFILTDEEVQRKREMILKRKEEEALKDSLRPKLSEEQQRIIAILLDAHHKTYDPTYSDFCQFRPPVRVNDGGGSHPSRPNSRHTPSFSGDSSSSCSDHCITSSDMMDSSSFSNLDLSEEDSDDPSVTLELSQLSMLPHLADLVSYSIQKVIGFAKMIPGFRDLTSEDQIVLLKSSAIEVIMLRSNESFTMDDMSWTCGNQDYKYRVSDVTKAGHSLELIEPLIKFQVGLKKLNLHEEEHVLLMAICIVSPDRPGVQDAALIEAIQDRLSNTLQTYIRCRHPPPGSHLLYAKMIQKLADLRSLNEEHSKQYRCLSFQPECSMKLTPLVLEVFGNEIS
How it was run: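 Following 4 h attachment at 37C, VDR-bla cells (2,000 per well) received DMSO-dissolved compounds or controls. After 16 h incubation, LiveBLAzer B/G FRET substrate was added and fluorescence read 2 h later at room temperature.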

[8] = biological target: Vitamin D3 receptor (Homo sapiens) (UniProt P11473); assay: qHTS assay to identify small molecule antagonists of the vitamin D receptor (VDR) signaling pathway (AID 743223; active = well fitted inhibition curve with a large enough effect in the signal ratio in the repeat runs, not every such curve was filed as active; the % refers to the signal ratio; also: % is scaled to controls: 0 for no effect and ±100 for the full control effect)
How it was run: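 Antagonist mode uses 1alpha,25-dihydroxyvitamin D3 at 3 nM final as stimulus. VDR-bla cells receive compounds in DMSO, incubate 16 h at 37C, then a beta-lactamase FRET substrate for 2 h at room temperature before fluorescence measurement.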

[9] = qHTS assay to identify small molecule agonists of the vitamin D receptor (VDR) signaling pathway - cell viability counter screen (AID 743224); also: nearly all actives have a fitted effect of over 50% in size; also: potency is read from the fitted curve at half-maximal effect
How it was run: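 In parallel with the bla FRET readout, cytotoxicity toward VDR-bla cells after 16 h compound exposure was assessed by CellTiter-Glo, with luminescence recorded after a 30 min room-temperature incubation.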

[10] = qHTS assay to identify small molecule agonists of the NFkB signaling pathway - cell viability counter screen (AID 1159515; calls by dose curve; also: nearly all actives have a fitted effect of over 55% in size; also: potency is read from the fitted curve at half-maximal effect)
How it was run: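 Plate 2,000 NFkB-bla ME-180 cells/well; incubate overnight. Add compounds, 5 hr at 37 C. Add FRET substrate, 1.5 hr RT. Add CellTiter-Glo, 30 min RT; read luminescence.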

[11] = qHTS assay to identify small molecule agonists of the endoplasmic reticulum stress response signaling pathway - cell viability counter screen (AID 1159517; calls by dose curve; also: series mostly up to about 61 µM; % is scaled to controls: 0 for no effect and ±100 for the full control effect; nearly all actives have a fitted effect of over 50% in size)
How it was run: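 After overnight attachment, ESRE-bla HeLa cells were treated with Tox21 library compounds for 5 hr. CellTiter-Glo luminescence, read 30 min post-addition at room temperature, reported viability.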

[12] = qHTS assay to identify small molecule antagonists of the retinoid-related orphan receptor gamma (ROR-gamma) signaling pathway - cell viability counter screen (AID 1159520)
How it was run: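 Cytotoxicity was read from cellular ATP (CellTiter-Glo luminescence) after 16 hr at 37 C with 1 uM doxycycline induction. The inducer was added 2 hr after compound transfer to Tet-on ROR gamma CHO cells.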

[13] = biological target: Nuclear receptor ROR-gamma (Homo sapiens) (UniProt P51449); assay: qHTS assay to identify small molecule antagonists of the retinoid-related orphan receptor gamma (ROR-gamma) signaling pathway (AID 1159521)
How it was run: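 CHO Tet-on RORγ, RORE-luc reporter. Cpd 2 h pre-incubation, then dox hyclate 1 uM final, 16 h, 37 C/5% CO2. ONE-Glo luminescence; decrease = antagonist.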

[14] = qHTS assay to identify small molecule agonists of the AP-1 signaling pathway - cell viability counter screen (AID 1159525; calls by dose curve; also: nearly all actives have a fitted effect of over 55% in size)
How it was run: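 Intracellular ATP by Cell Titer Glo luminescence (30 min, RT) in the same ME-180 AP-1-bla wells after the 5 h compound exposure at 37 °C. Normalised to tetra n-octyl ammonium bromide and DMSO controls.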

[15] = qHTS assay to identify small molecule agonists of the AP-1 signaling pathway (AID 1159526; calls by dose curve; also: % is scaled to controls: 0 for no effect and ±100 for the full control effect)
[16] = biological target: Retinoic acid receptor RXR-alpha (Homo sapiens) (UniProt P19793); assay: qHTS assay to identify small molecule agonists of the RXR signaling pathway (AID 1159527; calls by dose curve; also: % is scaled to controls: 0 for no effect and ±100 for the full control effect; nearly all actives have a fitted effect of over 35% in size)
Chain of Retinoic acid receptor RXR-alpha (Homo sapiens) (P19793 whole entry, looked up): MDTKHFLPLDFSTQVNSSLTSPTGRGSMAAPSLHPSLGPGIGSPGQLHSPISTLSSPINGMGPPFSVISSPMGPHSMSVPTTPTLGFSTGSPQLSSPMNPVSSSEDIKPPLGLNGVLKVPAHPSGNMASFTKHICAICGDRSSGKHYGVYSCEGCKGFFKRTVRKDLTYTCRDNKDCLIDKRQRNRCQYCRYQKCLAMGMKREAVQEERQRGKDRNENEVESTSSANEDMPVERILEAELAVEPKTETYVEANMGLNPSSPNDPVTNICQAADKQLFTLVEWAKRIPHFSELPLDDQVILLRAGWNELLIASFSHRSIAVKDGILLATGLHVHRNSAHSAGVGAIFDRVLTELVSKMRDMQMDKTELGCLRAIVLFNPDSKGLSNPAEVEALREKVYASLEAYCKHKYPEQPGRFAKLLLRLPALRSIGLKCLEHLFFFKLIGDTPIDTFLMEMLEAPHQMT
How it was run: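 Read-out: beta-lactamase FRET ratio (405 nm excitation, 460 and 530 nm emission) after 2 hr substrate loading at room temperature. Cells were RXR-alpha-UAS-bla HEK 293T treated with compounds for 16 hr in 2% charcoal-stripped FBS medium.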

[17] = biological target: Peroxisome proliferator-activated receptor delta (Homo sapiens) (UniProt Q03181); assay: qHTS assay to identify small molecule agonists of the peroxisome proliferator-activated receptor delta (PPARd) signaling pathway (AID 743212; calls by dose curve)
Chain of Peroxisome proliferator-activated receptor delta (Homo sapiens) (Q03181 whole entry, looked up): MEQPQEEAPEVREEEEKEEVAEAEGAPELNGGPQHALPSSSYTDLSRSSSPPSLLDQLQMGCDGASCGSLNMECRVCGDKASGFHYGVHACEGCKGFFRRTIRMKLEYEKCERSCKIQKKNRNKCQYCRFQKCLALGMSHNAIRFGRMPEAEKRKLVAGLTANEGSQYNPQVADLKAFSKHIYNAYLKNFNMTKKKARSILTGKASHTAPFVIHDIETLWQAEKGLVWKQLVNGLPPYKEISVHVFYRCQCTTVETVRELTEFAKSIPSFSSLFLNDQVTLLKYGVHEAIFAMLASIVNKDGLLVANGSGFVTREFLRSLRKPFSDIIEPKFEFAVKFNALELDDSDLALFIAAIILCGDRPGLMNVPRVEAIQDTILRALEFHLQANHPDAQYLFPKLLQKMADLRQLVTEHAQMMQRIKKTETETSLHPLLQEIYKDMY
How it was run: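 Steps: seed PPARd-bla HEK293H cells; incubate 5 h, 37 C, 5% CO2; add compounds in DMSO; incubate, 37 C; add LiveBLAzer B/G FRET substrate; hold 2 h at room temperature; measure fluorescence.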

[18] = biological target: Peroxisome proliferator-activated receptor delta (Homo sapiens) (UniProt Q03181); assay: qHTS assay to identify small molecule antagonists of the peroxisome proliferator-activated receptor delta (PPARd) signaling pathway (AID 743215; active = well fitted inhibition curve with a large enough effect in the signal ratio in the repeat runs, not every such curve was filed as active; the % refers to the signal ratio)
How it was run: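 Fluorescence from cleaved LiveBLAzer B/G FRET substrate (2 h, room temperature) reports PPARd-driven beta-lactamase in HEK293H UAS-bla cells. Cells had been treated 17 h at 37 C with compound plus 300 nM final L165041.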

[19] = qHTS assay to identify small molecule antagonists of the vitamin D receptor (VDR) signaling pathway - cell viability counter screen (AID 743225)
How it was run: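 Read-out: CellTiter-Glo luminescence measured 30 min after reagent addition at room temperature. Cells were VDR-bla HEK 293T exposed 16 h at 37C, 5% CO2, to compound with 3 nM final calcitriol agonist.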

[20] = qHTS assay to identify small molecule agonists of the endoplasmic reticulum stress response signaling pathway (AID 1159516; active = well fitted activation curve with a large enough effect in the signal ratio in the repeat runs, not every such curve was filed as active; the % refers to the signal ratio; also: % is scaled to controls: 0 for no effect and ±100 for the full control effect)
How it was run: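 Beta-lactamase expression from the ER stress response element in HeLa reporter cells is quantified with the LiveBLAzer B/G FRET substrate, read at 405 nm excitation after 2 hr at room temperature, following 5 hr compound treatment at 37 C.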

Cc1nc(-c2ccc(Cl)cc2)oc1COC(C)(C)C(=O)O
inactive: Potency [1] | Potency [2] | Potency [3] | Potency [4] | Potency [5] | Potency [6] | Potency [7] | Potency [8] | Potency [9] | Potency [10] | Potency [11] | Potency [12] | Potency [13] | Potency [14] | Potency [15] | Potency [16]

CC(C)CCCCCOC(=O)CCS
inactive: Potency [1] | Potency [17] | Potency [2] | Potency [18] | Potency [4] | Potency [6] | Potency [8] | Potency [9] | Potency [19] | Potency [10] | Potency [20] | Potency [12] | Potency [15]

COc1ccc(NC(=O)CC(C)=O)cc1
inactive: Potency [1] | Potency [2] | Potency [18] | Potency [4] | Potency [6] | Potency [7] | Potency [9] | Potency [19] | Potency [10] | Potency [11] | Potency [12] | Potency [13] | Potency [14] | Potency [15] | Potency [16]

CCN(CC)c1ccc2c(-c3ccc(S(=O)(=O)O)cc3S(=O)(=O)[O-])c3ccc(=[N+](CC)CC)cc-3oc2c1
inactive: Potency [17] | Potency [18] | Potency [3] | Potency [4] | Potency [5] | Potency [8] | Potency [10] | Potency [20] | Potency [15] | Potency [16]

O=c1c(O)c(-c2ccc(O)cc2O)oc2cc(O)cc(O)c12
inactive: Potency [1] | Potency [17] | Potency [4] | Potency [5] | Potency [6] | Potency [19] | Potency [10] | Potency [11] | Potency [12] | Potency [13] | Potency [14] | Potency [15] | Potency [16]

C[C@@H](O)[C@H](N)C(=O)O
inactive: Potency [1] | Potency [17] | Potency [2] | Potency [18] | Potency [3] | Potency [4] | Potency [5] | Potency [6] | Potency [9] | Potency [19] | Potency [10] | Potency [11] | activity, negative = cytotoxicity [12] -0.243% [at 19 µM] | activity change, negative = inhibition [13] 1.16% [at 19 µM] | viability change, negative = cytotoxic [14] 3.86% [at 15.8 µM] | activation [15] -7.74% [at 15.8 µM] | activation [16] 0.146% [at 15.8 µM]

CC(=O)OCC=C(C)C
inactive: Potency [1] | Potency [17] | Potency [2] | Potency [18] | Potency [4] | Potency [6] | Potency [7] | Potency [8] | Potency [9] | Potency [19] | Potency [10] | Potency [11] | Potency [12] | Potency [13] | Potency [14] | Potency [15] | Potency [16]

CCOc1ccc2ccccc2c1C(=O)N[C@@H]1C(=O)N2[C@@H]1SC(C)(C)[C@@H]2C(=O)O
inactive: Potency [1] | Potency [2] | Potency [18] | Potency [4] | Potency [5] | Potency [6] | Potency [7] | Potency [8] | Potency [9] | Potency [19] | Potency [10] | Potency [11] | Potency [12] | Potency [13] | Potency [14] | Potency [15] | Potency [16]

CCC(COC(=O)CCS)(COC(=O)CCS)COC(=O)CCS
inactive: Potency [1] | Potency [17] | Potency [2] | Potency [18] | Potency [3] | Potency [4] | Potency [5] | Potency [6] | Potency [7] | Potency [8] | Potency [9] | Potency [19] | Potency [10] | Potency [11] | Potency [12] | Potency [13] | Potency [14] | Potency [15] | Potency [16]

NC[C@H]1O[C@H](O[C@H]2[C@H](O[C@@H]3O[C@H](CO)[C@@H](O)[C@H]3O)C(O)[C@H](N)C[C@@H]2N)[C@H](N)[C@@H](O)[C@@H]1O (stereo partly specified)
inactive: activity change, negative = cytotoxicity [1] 8.47% [at 13.2 µM] | viability change, negative = cytotoxic [2] -6.55% [at 13.7 µM] | viability change, negative = cytotoxic [4] 5.37% [at 13.2 µM] | activity change, negative = cytotoxicity [6] 8.66% [at 13.2 µM] | activity change, negative = cytotoxicity [9] -1.26% [at 13.2 µM] | viability change, negative = cytotoxic [19] -0.622% [at 6.95 µM] | activity, negative = cytotoxic [10] 0.788% [at 6.95 µM] | activity change, negative = cytotoxicity [11] -1.85% [at 6.95 µM] | activity, negative = cytotoxicity [12] 4.86% [at 8.39 µM] | activity change, negative = inhibition [13] 9.94% [at 8.39 µM] | viability change, negative = cytotoxic [14] 9.44% [at 6.97 µM] | activation [15] -3.58% [at 6.97 µM] | activation [16] 5.85% [at 6.98 µM]

CN1CCC[C@@H]1CCO[C@](C)(c1ccccc1)c1ccc(Cl)cc1
inactive: Potency [5] | Potency [20] | Potency [12] | Potency [14]
active: Potency [1] 29.8 µM | Potency [2] 26.6 µM | Potency [6] 29.8 µM | Potency [10] 21.3 µM

O=C(O)[C@H](O)[C@@H](O)[C@H](O[C@@H]1O[C@H](CO)[C@H](O)[C@H](O)[C@H]1O)[C@H](O)CO
inactive: Potency [1] | Potency [17] | Potency [2] | Potency [18] | Potency [6] | Potency [7] | Potency [8] | Potency [9] | Potency [19] | Potency [10] | Potency [20] | Potency [12] | Potency [15] | Potency [16]

CNC(=O)c1ccccc1Sc1ccc2c(/C=C/c3ccccn3)n[nH]c2c1
active: Potency [2] 18.8 µM | Potency [9] 29.8 µM
inactive: Potency [10] | Potency [20] | Potency [13] | Potency [14] | Potency [15]

OC/C=C/CO
inactive: Potency [1] | Potency [17] | Potency [2] | Potency [18] | Potency [6] | Potency [7] | Potency [9] | Potency [19] | Potency [10] | Potency [11] | Potency [12] | Potency [13] | Potency [14] | Potency [15] | Potency [16]

CCOC(=O)NNc1ccc(N(CC)CC(C)O)nn1 (stereo unspecified)
inactive: Potency [1] | Potency [17] | Potency [2] | Potency [18] | Potency [3] | Potency [4] | Potency [5] | Potency [6] | Potency [8] | Potency [9] | Potency [10] | Potency [11] | Potency [12] | Potency [13] | Potency [14] | Potency [15] | Potency [16]

Source: PubChem BioAssay (Tox21)
